# Compound activity as filed in PubChem BioAssay.
# Giardia FBPA inh-1 = blocks Giardia fructose-bisphosphate aldolase activity; purified Giardia FBPA; AID 2451; 290,000 tested, 0.71% active; Potency, µM (top dose mostly 59.6 µM), for the others: top-dose activity, negative = inhibition, hits mostly inhibitors; A8B2U2; further: potency means the concentration at half of the fitted maximal effect; on the % scale 0 is the no-effect control and ±100 the full control effect; nearly all actives have a fitted effect of over 55% in size
# Target sequence (A8B2U2 whole entry, looked up): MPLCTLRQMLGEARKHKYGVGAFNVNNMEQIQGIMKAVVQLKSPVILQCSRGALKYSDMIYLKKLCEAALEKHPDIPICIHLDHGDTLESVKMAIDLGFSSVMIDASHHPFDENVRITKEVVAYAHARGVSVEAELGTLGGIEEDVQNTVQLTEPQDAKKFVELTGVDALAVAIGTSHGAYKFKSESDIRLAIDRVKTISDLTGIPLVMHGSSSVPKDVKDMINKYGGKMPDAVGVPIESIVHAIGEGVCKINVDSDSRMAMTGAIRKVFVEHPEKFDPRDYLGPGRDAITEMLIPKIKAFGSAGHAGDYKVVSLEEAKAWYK
#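 40 nM FBPA preincubated 10 min at RT with compound (up to 57.5 uM final), then substrate plus GAPDH/TPI/NAD/arsenate coupling and diaphorase/resazurin added. Fluorescence read after 20 min at RT, 525/598 nm.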
# Sm TGR inh = S. mansoni TGR enzyme inhibition | Q962Y6 | purified TGR, DTNB reduction, TNB absorbance 405 nm | Potency, µM (highest dose often 114 µM), for the others: at the top dose activity change, negative = inhibition, hits mostly inhibitors | 360,000 tested, 3% active | AID 485364; further: potency means the concentration at half of the fitted maximal effect; on the % scale 0 is the no-effect control and ±100 the full control effect; nearly all actives have a fitted effect of over 60% in size
#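 Kinetic colorimetric format: TGR-catalysed, NADPH-driven DTNB reduction monitored via TNB absorbance. Enzyme dispensed at 20 nM; compound exposure 15 min at room temperature before reaction start.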
# CHX counter = counter-screen for Shiga toxin inhibitors: cycloheximide protein synthesis inhibition. cell reporter, cycloheximide protein synthesis inhibition counterscreen. max response, %. 300,000 tested, 12% active; in the data active means max response mostly above about 13%, no sharp cut-off; inactive means mostly below about 14%; further: read at 38.3 µM for the half of the compounds with a filed dose; 0% is about no effect
# Shiga toxin inh = inhibitors of Shiga toxin in Vero cells; Vero cells, Shiga toxin protein synthesis inhibition reporter; inhibition, % at 38.7 µM; 290,000 tested, 9.2% active; AID 2315; in the data active means inhibition mostly above about 28%, no sharp cut-off; inactive means mostly below about 43%; further: 0% is about no effect
# TbPYK inhibitor = T. brucei pyruvate kinase inhibition; Q57TT1; TbPYK enzyme, Kinase-Glo Plus ATP luminescence, 45 min; Potency, µM (top dose mostly 76.8 µM), inactives show top-dose activity, negative = inhibition, usual class: inhibitors; 410,000 tested, 0.12% active; AID 624173; further: potency means the concentration at half of the fitted maximal effect; on the % scale 0 is the no-effect control and ±100 the full control effect; nearly all actives have a fitted effect of over 50% in size
#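 Luminescent Kinase-Glo Plus end-point after 45 min room-temperature reaction of T. brucei pyruvate kinase started with 130 uM ADP (final). Buffer TEA 50 mM pH 7.2 with KCl, MgCl2, BSA, Tween-20; titration-based qHTS with fitted concentration-effect curves.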
# LmPK inh = blocks Leishmania mexicana pyruvate kinase activity. Potency, µM (doses to about 57.5 µM), for inactives: at the highest dose activity change, negative = inhibition, most hits filed as inhibitors. AID 1721. Q27686. purified LmPK, Kinase-Glo ATP luminescence, 1 h. 290,000 tested, 0.37% active; further: potency means the concentration at half of the fitted maximal effect; on the % scale 0 is the no-effect control and ±100 the full control effect
#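 ATP generated from ADP (0.1 mM) and PEP (0.5 mM) by 0.1 nM LmPK over 1 h at room temperature (pH 7.2 imidazole buffer) was detected by coupled luciferase luminescence. Values were normalized to uninhibited and no-enzyme wells.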
# Giardia growth = Giardia lamblia growth inhibition; shares compounds with Giardia FBPA inh-1; Giardia lamblia trophozoite growth inhibition; Potency, µM (doses to about 57.5 µM), without a hit: at the top dose activity change, negative = inhibition, usual class: inhibitors; 1,500 tested, 5% active; AID 2785;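 further: potency means the concentration at half of the fitted maximal effect; trophozoites exposed to compound for 48 h at 37 °C; on the % scale 0 is the no-effect control and ±100 the full control effect; nearly all actives have a fitted effect of over 70% in size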
# Mammalian tox = mammalian cytotoxicity of Giardia aldolase inhibitor hits. Potency, µM (titrated, usually from 57.5 µM), for inactives: at the highest dose viability change, negative = toxicity, hits mostly inhibitors. shares compounds with Giardia FBPA inh-1. mammalian cell viability counter-screen, qHTS. 1,500 tested, 4% active;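 further: Chinese hamster ovary cells used as mammalian cytotoxicity surrogate; viability measured as cellular ATP by luminescence; potency means the concentration at half of the fitted maximal effect; compound exposure lasted 48 h before reading; on the % scale 0 is the no-effect control and ±100 the full control effect; nearly all actives have a fitted effect of over 60% in size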
# Giardia FBPA inh-2 = confirmation of Giardia fructose-bisphosphate aldolase inhibitors | shares compounds with Giardia FBPA inh-1 | purified Giardia aldolase enzyme activity, qHTS | Potency, µM (titrated, usually from 57.5 µM), for inactives: at the highest dose activity change, negative = inhibition, actives largely listed as inhibitors | 1,500 tested, 5% active; further: potency means the concentration at half of the fitted maximal effect; on the % scale 0 is the no-effect control and ±100 the full control effect; nearly all actives have a fitted effect of over 45% in size
# Rabbit aldolase = selectivity test for Giardia aldolase inhibitors: rabbit aldolase | AID 2794 | Rabbit muscle FBPA enzyme inhibition, selectivity counter-screen | shares compounds with Giardia FBPA inh-1 | Potency, µM (highest dose often 57.5 µM), for inactives: top-dose activity, negative = inhibition, most hits filed as inhibitors | 1,500 tested, 4% active; further: potency means the concentration at half of the fitted maximal effect; on the % scale 0 is the no-effect control and ±100 the full control effect; nearly all actives have a fitted effect of over 60% in size
# Target sequence (P00883 whole entry, looked up): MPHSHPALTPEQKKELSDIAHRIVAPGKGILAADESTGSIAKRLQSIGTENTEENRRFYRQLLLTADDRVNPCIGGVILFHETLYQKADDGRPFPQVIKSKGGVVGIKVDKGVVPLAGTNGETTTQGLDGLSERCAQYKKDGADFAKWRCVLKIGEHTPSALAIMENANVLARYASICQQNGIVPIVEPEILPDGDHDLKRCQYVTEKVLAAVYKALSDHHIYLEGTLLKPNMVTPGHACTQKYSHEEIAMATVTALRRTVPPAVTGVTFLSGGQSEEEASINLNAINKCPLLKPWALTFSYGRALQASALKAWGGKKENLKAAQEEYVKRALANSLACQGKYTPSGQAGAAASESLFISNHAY
# GAPDH coupling = GAPDH inhibition flagged for Giardia aldolase hits | 1,500 tested, 6% active | shares compounds with Giardia FBPA inh-1 | Potency, µM (series often up to 57.5 µM), inactives show top-dose activity change, negative = inhibition, usual class: inhibitors | GAPDH coupling enzyme counterscreen, biochemical, qHTS | AID 2795; further: potency means the concentration at half of the fitted maximal effect; on the % scale 0 is the no-effect control and ±100 the full control effect; nearly all actives have a fitted effect of over 55% in size
# Numbers without * were called inactive; ? = inconclusive; · = no result given; [ ] = remark or other dose. Shown is part of a subset that was picked to be rich in hits. Unless noted, the call rests on the fitted dose curve; in most records, active means well fitted curve in the direction sought with a large enough effect; inconclusive means small, poorly fitted or top-dose-only effect, or another doubt; inactive means no such curve, though single readings can be large; an effect the other way counts as inactive or inconclusive.
SMILES,Giardia FBPA inh-1,Sm TGR inh,CHX counter,Shiga toxin inh,TbPYK inhibitor,LmPK inh,Giardia growth,Mammalian tox,Giardia FBPA inh-2,Rabbit aldolase,GAPDH coupling
COCc1cc(=O)[nH]c(Nc2nc3ccccc3o2)n1,10µM*,4%,61*,65*,1%,-6%,-11%[38.3 µM],?,18%,-3%,?
CCN1CCN(C(=O)c2ccc3c(c2)N(Cc2c(F)cccc2Cl)C(=O)c2ccccc2S3)CC1,·,3%,·,·,1%,·,·,·,·,·,·
O=C(COC(=O)/C=C/c1ccco1)NCc1ccccc1,1%,-1%,-2,12,-1%,7%,·,·,·,·,·
O=C(NC(=S)Nc1ccccc1[N+](=O)[O-])c1cncc(Br)c1,7.9µM*,20µM*,-2,38,0%,1%,11µM*,-4%,6%,5%,9%
CC(OCc1ccccc1)C(NC(=O)OC(C)(C)C)C(=O)NC1COC2CC(n3ccc(=O)[nH]c3=O)OC12 (stereo not drawn),6%,·,-1,3,·,·,·,·,·,·,·
CCN(CC)c1ccc(C2C(C(N)=O)=C(C)Nc3ncnn32)cc1 (stereo not drawn),·,-3%,·,·,-5%,·,·,·,·,·,·
Oc1c(C(Nc2nc3ccccc3s2)c2ccco2)ccc2cccnc12 (stereo not drawn),16µM*,?,-1,37,-11%,-2%,35%,?,-23%,-3%,-8%
O=C(O)COc1ccccc1C(Nc1cccnc1)c1cc(Cl)c2cccnc2c1O (stereo not drawn),18µM*,1µM*,-3,18,30%,-2%,30%,11%,-16%,-6%,3%
Cc1cccc(NC(=O)c2ccc(NCCc3ccccc3)c([N+](=O)[O-])c2)c1,8%,7%,-2,-6,4%,4%,·,·,·,·,·
O=[N+]([O-])c1cccc(C=NNc2ccccc2)c1,·,·,·,·,-2%,·,·,·,·,·,·
COc1cc(C(=O)NCc2ccc3c(c2)OCO3)c([N+](=O)[O-])cc1OC,3%,1%,-2,-10,3%,0%,·,·,·,·,·
Cc1ccccc1N(C(=O)Cn1nnc2ccccc21)C(C(=O)NCc1ccco1)c1ccncc1 (stereo not drawn),-15%,?,-4,22,0%,7%,·,·,·,·,·
CCSS(=O)(=O)c1cccc2cccnc12,16µM*,4%,1,11,10µM*,47%,-18%[10.4 µM],-4%,-10%,?,?
Cc1nc(C(F)(F)F)c(C(=O)N/N=C(\N)c2ccccn2)s1,4.5µM*,-7%,8,12,-3%,-2%,32µM*,40µM*,?,-21%,-26%
CCNC(=S)Nc1cc(Cl)ccc1Oc1ccccc1,-1%,-6%,-2,-7,-18%,5%,·,·,·,·,·
O=C(O)CN1C(=O)CN=C(c2ccccn2)c2cc(Cl)ccc21,20µM*,18%,18,14,2%,-4%,-15%,-3%,0%,7%,8%
CCCN1Cc2cccc(C(=O)NCCc3cccc(C)c3)c2C1=O,7%,0%,-9,3,-1%,2%,·,·,·,·,·
O=C(CCCSc1ccccc1)Nc1nc(-c2ccco2)c(-c2ccco2)s1,-9%,?,-3,25,-19%,0%,·,·,·,·,·
COc1ccc(COC[C@H](C)[C@H](O[Si](C)(C)C)[C@@H](C)[C@H]2OC(=O)[C@H]2C)cc1,2%,·,6,16,·,·,·,·,·,·,·
COc1ccc(S(=O)(=O)NCCS(=O)(=O)N2CCN(c3ccccc3)CC2)cc1C,·,-7%,·,·,3%,·,·,·,·,·,·
Cc1cc(Cn2cnc3c2C[C@@H](C(=O)O)N(C(=O)C(c2ccccc2)c2ccccc2)C3)ccc1N(C)C,0%,·,·,·,·,·,·,·,·,·,·
CNC(=S)N/N=C/c1ccccc1OCC(=O)O,20µM*,1%,16,18,9%,0%,?,-2%,-8%,-1%,-7%
NNc1n[nH]c(=S)n1N,1.8µM*,-18%,40*,63*,-22%,0%,20%[38.3 µM],-4%,16µM*,18µM*,18µM*
O=C(N/N=C/c1c[nH]c2ccccc12)c1ccc([N+](=O)[O-])cc1Cl,-3%,6%,17,34,3%,6%,·,·,·,·,·
c1cncc(Nc2nc(-c3ccncc3)cs2)c1,4%,-1%,1,-5,0%,1%,·,·,·,·,·
SMILES,Giardia FBPA inh-1,Sm TGR inh,CHX counter,Shiga toxin inh,TbPYK inhibitor,LmPK inh,Giardia growth,Mammalian tox,Giardia FBPA inh-2,Rabbit aldolase,GAPDH coupling
COc1cc(C(=O)N/N=C(\C)c2ccc3c(c2)OCO3)cc(OC)c1OC,8%,-5%,4,-23,4%,3%,·,·,·,·,·
O=C(NN1C(=O)CSC1=S)c1cccnc1,16µM*,7%,-3,-12,-6%,0%,10%,-1%,1%,3%,11%
COC(=O)c1ccc(C(=O)O)nc1,20µM*,-7%,-3,-2,1%,0%,61%,11%,3%,12%,-3%
CC(C)N1CCc2c(sc(NC(=O)Cc3ccccc3)c2C(N)=O)C1,13µM*,-1%,-4,-4,-2%,-6%,?,11%,9%,8%,9%
Cc1ccc(C(=O)Nc2ncc([N+](=O)[O-])s2)cc1,16µM*,-26%,-7,-6,-18%,?,?,40µM*,?,25µM*,28µM*
Cc1cccnc1NC(=S)NC(=O)c1cncc(Br)c1,10µM*,39%,35*,91*,10%,-8%,-2%[38.3 µM],-8%,0%,-6%,-1%
CNCCCNC(=O)c1ccc(/C=N/O)nc1,16µM*,-35%,1,-7,-11%,2%,60%,-6%,1%,8%,4%
Oc1c(Br)cc(/C=N/n2c(-c3ccccc3)n[nH]c2=S)c(O)c1Br,-20%,-59%,3,-10,?,?,·,·,·,·,·
